Results from PubChem BioAssay AID1347426 (Functional Genomics Laboratory (NCATS/FGL), 2020).
Among all 31,000 sequences or so, about 1,400 (4.5%) were called active.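 The calls were made as follows: active = median seed-adjusted z-score above 1 or below -1; inactive = the rest.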 Many of the other results were omitted from the sample, so actives are more common in it than they were.

Assay: Novel Modifiers of Survival Motor Neuron (SMN) Protein: Gene Identification via Genome-wide siRNA Screen;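 also: luminescence tracks full-length SMN protein made from the SMN2 reporter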
Conditions: HEK293T SMN2-luciferase reporter, siRNA knockdown, 72 h; actives lie on both sides
Summary of the method: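 Luciferase signal, proportional to full-length SMN made from an SMN2 cDNA reporter in stable HEK293T cells, was read 72 h after siRNA reverse transfection. Values were expressed as MAD scores after non-targeting-control normalization and log10 conversion; seed analysis flagged off-targets.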

| Sequence | median seed-adjusted z-score |
| --- | --- |
| GCCUAUCCUAGAACCAUCATT against KLK14 | -0.0998 (inactive) |
| GGCUAUCUGCUGAAGCGCATT against RASAL1 | -0.089 (inactive) |
| GGGCAUGUUUCGUACCGUUTT against MYH10 | 0.0877 (inactive) |
| CGGCUAUGACAAGUCAAUATT against PKDREJ | 0.376 (inactive) |
| GAGAACAUGUUGUUCCGCUTT against SSPO | 0.397 (inactive) |
| GAAUUGUACCUACUUCUGUTT against PTPLA | 0.291 (inactive) |
| CUACUUCCGCAACCAGCUATT against UNC119 | 0.171 (inactive) |
| GUAUCGCUGUUUCUACGGUTT against LILRA1 | -0.231 (inactive) |
| CAGACUUAUUACUAGAUGATT against PRDX5 | -0.0386 (inactive) |
| GAAGAGAACUCUAAGAUCATT against CAMK1G | -0.358 (inactive) |
| GGACAUUUGCAUACUCCUATT against PPP1R14D | 0 (inactive) |
| CUUUAUGACUUAGAGUUAATT against BAAT | 0.641 (inactive) |
| GGACAUUCUAGAGAAAGAATT against SUPT5H | -4.02 (active) |
| CCUCAUGUCGGGCAUCUUATT against EGR4 | 0 (inactive) |
| CAGAGGUUGUGACACGAAATT against PAK1 | -0.168 (inactive) |
| CAUCAGCACUAGCACCUCATT against ZNF213 | 1.37 (active) |
| GGCUCUUCAUGGACCUUCATT against GPR173 | -0.147 (inactive) |
| CAAGGACACUUCAUCGUGATT against AVPR2 | -0.262 (inactive) |
| UGAGAGCCCUAUUCCAGUATT against UBASH3A | -1.1 (active) |
| GUAUGUUCCACAUAAUGAATT against CYP19A1 | -0.321 (inactive) |
| GGAAGAAACGGAGACUCAATT against DPF1 | 0.144 (inactive) |
| CCAGCACGUUGGAAGACCATT against ZNF808 | 0.138 (inactive) |
| CAGCCUUAAUGGACACGAATT against MFGE8 | 0.0367 (inactive) |

| Sequence | median seed-adjusted z-score |
| --- | --- |
| CUCUAACUAUGAUCUCGUUTT against CDS1 | 0.0208 (inactive) |
| CAACCAUCGAGCAAAUGAATT against MAPK1 | 0 (inactive) |
| GGUCUACCGGAUUAUCACATT against BRD2 | -0.242 (inactive) |
| GCCUGAACCGAGUAGAAGATT against KCNQ1 | -0.0525 (inactive) |
| CCCUUACCUUAAUCGACGATT against CRB1 | 0 (inactive) |
| GCUCCUCAAAGGAUAUGAATT against CAB39L | 0 (inactive) |
| AGAGGUACGUCUACAGUAUTT against F2R | -0.392 (inactive) |
| GGUCUGUUCUGCAAGCACATT against PARVG | 0.321 (inactive) |
| CCACUUUAAUAAACGUGCUTT against TIMM10 | 0.0738 (inactive) |
| CCCAAUAUGUGCGGAUUAATT against DSC3 | 0.18 (inactive) |
| AGAGGAGAGUGGAAUUCCATT against ARID3C | -1.32 (active) |
| CUGCUAGUCUGUCUCCAAATT against SPINK7 | -0.409 (inactive) |
| GGACCGGAGCAGUAUAGAATT against TRIM37 | -0.108 (inactive) |
| GUGUAAGAACUACUACAGATT against HPR | 0.237 (inactive) |
| CAGUGUUAGUGGAUUCAGATT against TMEM87B | -0.51 (inactive) |
| CGACCAUUGGAGAUGUUAATT against SCML2 | -0.538 (inactive) |
| AAGACAUACCGACCUCUUATT against PPIL3 | 0.282 (inactive) |
| GCCUAGAAUUUGUAUCCCATT against ATXN2 | 0 (inactive) |
| GAGUCUUUAUUGGUAAAGATT against GLRX | -0.0561 (inactive) |
| GGAAGGAGCUGUCACGCAATT against MED26 | -1.86 (active) |
| AGACCUCCUACGACAUUAATT against BOC | -0.0192 (inactive) |
| CGAUAUGAUUGGCCAGAGATT against GIPC3 | -0.27 (inactive) |
| AAGCCUACCAGGUCAAGUATT against EVI5L | 0.0497 (inactive) |

| Sequence | median seed-adjusted z-score |
| --- | --- |
| GAUCUAUUCUUAAUGCCGATT against TFB1M | 0.172 (inactive) |
| GGCACGUCCUGUUACACCATT against LMO4 | -0.067 (inactive) |
| GUACCAAUACUGAUAAGAATT against SLC9A11 | -0.12 (inactive) |
| GGAAACCUCUGGACCUCUATT against ARID1A | -1.14 (active) |
| GAAUAUGAGUACCUAGAUUTT against SELPLG | 0.0378 (inactive) |
| GCCUUGUCGAAUUCUGUCATT against FOXO3 | -0.712 (inactive) |
| GCAUGAGUAUCUAUGACGATT against ATP5C1 | -0.0179 (inactive) |
| ACAUGGUUAUUCCCAGUGATT against AKR1CL2 | -0.949 (inactive) |
| CCUACUUCGGAGUCUAUGATT against SLC25A4 | -0.379 (inactive) |
| GGACGACUUCUUUAAGUCATT against PGD | -1.55 (active) |
| GGUCAGAGACCAUCCAGAATT against GFRA4 | -1.59 (active) |
| GUAAGUCCCUUUAUUCACATT against GFRA4 | -1.59 (active) |
| CCACUGGGCUAAUUCUACATT against ALPPL2 | 0.331 (inactive) |
| GUUUCUGAUUUAAUAGACATT against ZNF781 | 0.0307 (inactive) |
| CGACGGUGGAAGACACCUATT against DIRAS2 | -1.25 (active) |
| AGAUCAACCUGCUUCCCGATT against PDK2 | -0.481 (inactive) |
| CAACCUCACUGACCGGCAATT against HOXD11 | -0.185 (inactive) |
| AAUAUUUGCUGUUCGUCAATT against MOCS2 | 0.0327 (inactive) |
| CAGUGGAUCAAAUAACGCATT against ADAMTS20 | 1.44 (active) |
| GAAUUGGGCUUGUUGAUAUTT against KCNB2 | 1.22 (active) |
| AGGCCUUUCUUACCCAGAATT against MAP2K1 | 0.942 (inactive) |
| GCCGCAACAUGGAAGUACATT against MAPK8IP3 | 0.734 (inactive) |
| GGUCAACAAUGCUUAUGCATT against DHRS1 | 0 (inactive) |
